Data as given in PMC13494018.
A number with no mark means an inactive call. The rule behind the calls is not given here.

B1: design_602_0a1f3d3d-7d26-454b-9b34-ebe8ef9bc7d4_1947_dldesign_0_cycle1_af2pred (protein)
chain: ATEEEVKAAVRETIKAAKKYVEAGGDAKEAAEIAHKAQEAKAEGIASGKLDEAYAKVKKLAEEAKAKAEEVEK
B2: design_603_0b98da89-d791-4423-9b2d-fd1b7292da18_819_dldesign_0_cycle1_af2pred (protein)
chain: SAKEKASAALRAVATAAARDAKKRFPKIDKETANEFQKARMYAADPNEVAKGIEHLKAAAAKLGEIGKEYIAAADKVAALL
B3: design_602_0a1f3d3d-7d26-454b-9b34-ebe8ef9bc7d4_1902_dldesign_0_cycle1_af2pred (protein)
chain: DEKKKNLLRAAALTLEEAIEALDTDKNWGAALARSAARYAEEAGDEETAAIAREAAELAAAGGPEVAPEAKALLKEAAERLKKKI
B4: design_603_0b98da89-d791-4423-9b2d-fd1b7292da18_202_dldesign_0_cycle1_af2pred (protein)
chain: GSATVDALEKALDAREELLRLAKELPPERAELAEKLRAAAEELRETIRRAQKLSPEEGAALITAAAEKARALAKEVKAA
B5: design_602_0a1f3d3d-7d26-454b-9b34-ebe8ef9bc7d4_1603_dldesign_0_cycle1_af2pred (protein)
chain: KNTLEKAAEAIQAYREEATAYAKEISKKEGKEAGEKAYEEFKKKVKELIALAKADPEAGLKEATKLLEELKAK
B6: design_603_0b98da89-d791-4423-9b2d-fd1b7292da18_572_dldesign_0_cycle1_af2pred (protein)
chain: SEKEEYLKKAKEEMEKLKAEILELMKKGNEYLPEASKLMAEMREIGAEAAFYVGPEADELRKKIMGEVLEAAKKYSG
B7: design_602_0a1f3d3d-7d26-454b-9b34-ebe8ef9bc7d4_1333_dldesign_0_cycle1_af2pred (protein)
chain: EKERKEKIAKILLESAKDAMKEAEKALKEGKAKKAMMLATLAVSSAKNAYDFGKEASKELAEEAKKALEEAKEMLKKVKKALE
B8: design_603_0b98da89-d791-4423-9b2d-fd1b7292da18_10_dldesign_0_cycle1_af2pred (protein)
chain: EKEKEELRKELLEKYEEVKKAVEEALKNASNPEVQAELAKVVHEFQELAAEVGAKYPEIAEEAKKLRKEAIEEAKKAVEKSK
B9: design_603_0b98da89-d791-4423-9b2d-fd1b7292da18_996_dldesign_0_cycle1_af2pred (protein)
chain: SAAEERRKKGLELAEKRYAELEKLAKETEELNPELGKEAKKEAEEAKKYYEKAAEAPDSEVIDYVAKANEKRIKAEKLYKKAK
B10: design_602_0a1f3d3d-7d26-454b-9b34-ebe8ef9bc7d4_1736_dldesign_0_cycle1_af2pred (protein)
chain: DLKEKVEKAEKILKKRKEKLEKAKEKGPKEAKKEAALAKEQMENLIEALKKILEEAKDDPETKAKAEKVIEEAKKLKEEAEKLEKE
B11: design_603_0b98da89-d791-4423-9b2d-fd1b7292da18_1135_dldesign_0_cycle1_af2pred (protein)
chain: SEELKELAKAVLEEFSKKVHELYELAAEKDKETSKKIKELAKKAAEYGKKAVEDYLKGEKKEEGEKYKKEAEKYFEEAKKLAE
B12: design_603_0b98da89-d791-4423-9b2d-fd1b7292da18_1132_dldesign_0_cycle1_af2pred (protein)
chain: EEEASKKAREDADKISKEQKKIKENAKAAKAGTPEEAKAKYEEAKKAAEEIKKIDPDLGTFVLNNIKKWYA
B13: design_602_0a1f3d3d-7d26-454b-9b34-ebe8ef9bc7d4_1317_dldesign_0_cycle1_af2pred (protein)
chain: MEEKKEEEARKVAHEAFRVAALAENVASAAEKKGDEEIAKKAKEARKTAEKAMELAREGNVKEARKLAKEARKVVEELRKKLEA
B14: design_603_0b98da89-d791-4423-9b2d-fd1b7292da18_74_dldesign_0_cycle1_af2pred (protein)
chain: KEKVKKLEEEAIKALKELSKYRDNPEKAAEYAEKLYEKAFEMGIPLSIASRAAKLAKEGEEGAKEGVKLIKEEAKKVIEE
B15: design_602_0a1f3d3d-7d26-454b-9b34-ebe8ef9bc7d4_1819_dldesign_0_cycle1_af2pred (protein)
chain: GSAIMDAQAKAVEIRTEAEKLAKEYKDLPTAKDFKKAAEIAREALKNGEEAIELSKKAEELLEKAKKKLKEELEKK
B16: design_603_0b98da89-d791-4423-9b2d-fd1b7292da18_39_dldesign_0_cycle1_af2pred (protein)
chain: EETFKKAVEELLKIAKEVYKKDPKAGSAAAGEIYRGKAEYEATGNLEVGVEELQKAAEIIKKADKELGEKAKKIVEEAKKK
B17: design_602_0a1f3d3d-7d26-454b-9b34-ebe8ef9bc7d4_1768_dldesign_0_cycle1_af2pred (protein)
chain: EEKERAKKFGEGYGEAQLDLAESAMKKATKPEEVKKAAETAAERARKRAKEGTPEEAEELLKAAEKIEKLGKEYLAKL
B18: design_603_0b98da89-d791-4423-9b2d-fd1b7292da18_215_dldesign_0_cycle1_af2pred (protein)
chain: MTEEEERALVRGAYRAAVEAAKDPANAADYLAKSKALADELIAKGSKKAIASAAFKLEGVAEAAAKDPATAEVAKAANATAKRLNAAL
B19: design_603_0b98da89-d791-4423-9b2d-fd1b7292da18_573_dldesign_0_cycle1_af2pred (protein)
chain: EELLKGAEEIKKKAEEVVKEIKKINPKLGEEAEKELKEAEKEGKKETPAVYIQKMQEALTYAKSLLIKAKKE
B20: design_603_0b98da89-d791-4423-9b2d-fd1b7292da18_450_dldesign_0_cycle1_af2pred (protein)
chain: MKKEEELKAKYKKAKELVEEKYKRAKEVVKNGTVEQGLAAAESLLEFGKHAGKSLEKAGDKEGGKEVKELAEKYYKELKEEAEKKA
B21: design_602_0a1f3d3d-7d26-454b-9b34-ebe8ef9bc7d4_1707_dldesign_0_cycle1_af2pred (protein)
chain: AAAAEAFGKELAAMLDEAYDKSTEDLEKAKEVLAKLKAKAEAAPAEVAEYAKKALKTAKSIEDSIEIEEKLKK
B22: design_603_0b98da89-d791-4423-9b2d-fd1b7292da18_403_dldesign_0_cycle1_af2pred (protein)
chain: AAAAEERAAGLAGRARVLEKSGLRLAKLNPEQGELLAEFLREEAEADPIGAPHFRAAADRLLAEVRKYKE
B23: design_602_0a1f3d3d-7d26-454b-9b34-ebe8ef9bc7d4_1801_dldesign_0_cycle1_af2pred (protein)
chain: GKLVEEAKKALEEAKALAAKNPELAKMAEAALERFEKSLRAGLAAADGLASTAAKLGAEDPENAKLAELAGKAAELLFEAI
B24: design_602_0a1f3d3d-7d26-454b-9b34-ebe8ef9bc7d4_1719_dldesign_0_cycle1_af2pred (protein)
chain: GLAEEYKKKAEEAEEKAFNSKNVEAAYYYLKASQYYNAAAIYTKKGEEYLEKAKESYEKGKEYEKKGEEIEKK
B25: design_602_0a1f3d3d-7d26-454b-9b34-ebe8ef9bc7d4_1428_dldesign_0_cycle1_af2pred (protein)
chain: EEEEKKKKEYVEKIKKALKEVKEAGKKGTEEQKKLAAETADKLYELKAIAEFSNAEEAEKYAEKAEKLAKETLKKIKK
B26: design_603_0b98da89-d791-4423-9b2d-fd1b7292da18_614_dldesign_0_cycle1_af2pred (protein)
chain: DEYVKKAKEAIKKAKEYVEEAKKYAEKGDIENAIKSVQKAQEEISAAYFYADQALKLDPEKGKKLKEEAEKVKEELEKVKEYIKAK
B27: design_602_0a1f3d3d-7d26-454b-9b34-ebe8ef9bc7d4_1646_dldesign_0_cycle1_af2pred (protein)
chain: SEFKKKAKLISEAELLINRMAALSPEAAAGAKAILKLAEGGKQEEAEKKIKEIKAASPEEATKLAIEVGKKVAAE
B28: design_602_0a1f3d3d-7d26-454b-9b34-ebe8ef9bc7d4_1408_dldesign_0_cycle1_af2pred (protein)
chain: AAAAAAAAKAALDLAKEQLKKAKEYKELAKKYKEEGNISKANSAEADAINAAHAAIVAATKAAADPKYAAEAKKVKDEAEKLEKEVLE
B29: design_603_0b98da89-d791-4423-9b2d-fd1b7292da18_1094_dldesign_0_cycle1_af2pred (protein)
chain: GKEEAEKKLKEAKEKVEEMEKKAKEIEENAKELSAEEIEKIAEEMRKEGEEAIKKAEEADPEKGKEIRKKASEAVHKIREAIAEAKA
B30: design_603_0b98da89-d791-4423-9b2d-fd1b7292da18_386_dldesign_0_cycle1_af2pred (protein)
chain: EKEEIIKRAKEAAERMKELAKKDPKYAEDAKKGKEVAEKAIEKAKESDKSLASAEALAESLELAVEYLEKKLKE
B31: design_603_0b98da89-d791-4423-9b2d-fd1b7292da18_519_dldesign_0_cycle1_af2pred (protein)
chain: AAAQEEARKAAERAAKIMRRRGERTGDLEKAEEAAKRVAAALAEGRAAGSAAMAEALEEFAELEYEKRKEEKKKKEEALE
B32: design_603_0b98da89-d791-4423-9b2d-fd1b7292da18_227_dldesign_0_cycle1_af2pred (protein)
chain: DKLKEKAEKLKKEVEEEMKKMKKLVKEGKEEEAKAEAKKTKEIAEKAEKAGEEAIEKGDEESKKAGRDALATAERAKQAAKAVIK
B33: design_603_0b98da89-d791-4423-9b2d-fd1b7292da18_754_dldesign_0_cycle1_af2pred (protein)
chain: NDEEAKQKLAEAAAKLHEAAALAEYEGDEELAKKAREAAKELKAAAADPSLTAEEKAKLAEEAKKKAEEIIKKVEEK
B34: design_603_0b98da89-d791-4423-9b2d-fd1b7292da18_78_dldesign_0_cycle1_af2pred (protein)
chain: MSENVKFASELIRKVVKEAKKIGKEKGASEEAKKKAIEEVAKAIDKISEAAQKGDKEKAKAIAEEAIKKIKKILEEGA
B35: design_603_0b98da89-d791-4423-9b2d-fd1b7292da18_594_dldesign_0_cycle1_af2pred (protein)
chain: SMEEEAKKKLEEVKKEAEKVKKEAEKALKEAKATDKAKGLAAMAKVAAKAHEVRAEGDYYGKYDPEAAKIGKEVMEYVRAKAKEIEA
B36: design_602_0a1f3d3d-7d26-454b-9b34-ebe8ef9bc7d4_2169_dldesign_0_cycle1_af2pred (protein)
chain: SAFEILKVIEEKAKEVYEITKEENPKIAKKIAAAAYTAGVALGAGDEEEAKKVIEKGKALADKEGAEKGKKALEEAVEEVKKKAKE
B37: design_602_0a1f3d3d-7d26-454b-9b34-ebe8ef9bc7d4_1422_dldesign_0_cycle1_af2pred (protein)
chain: DAFLKEAEKLKKKLTEELKKLKEEAKKLTPEVQKKVLEEVKEAEEALKKALELAKKGDKKEAGKAAQEALEKLAEARWLVNKAK
B38: design_603_0b98da89-d791-4423-9b2d-fd1b7292da18_768_dldesign_0_cycle1_af2pred (protein)
chain: KAFQAYNSSKALADNNVAVAKKLAEKGKLEEAEKAAKEGLERLKARAERLKGDPEAYKAAMKALEEYEKRAKEVVEEGKKAK

biological target: VTCN1, Q7Z7D3
Sequence (Q7Z7D3 whole entry): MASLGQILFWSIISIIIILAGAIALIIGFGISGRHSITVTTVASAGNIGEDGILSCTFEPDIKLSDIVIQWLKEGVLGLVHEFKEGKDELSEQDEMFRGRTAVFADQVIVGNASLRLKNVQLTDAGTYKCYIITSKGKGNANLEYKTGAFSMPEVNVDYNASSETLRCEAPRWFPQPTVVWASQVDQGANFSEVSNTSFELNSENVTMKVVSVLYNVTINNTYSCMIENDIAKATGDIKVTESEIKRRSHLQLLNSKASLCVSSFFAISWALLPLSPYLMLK

Row | Binder | binding in a display sort
1 | B1 | not found
2 | B2 | not found
3 | B3 | not found
4 | B4 | not found
5 | B5 | not found
6 | B6 | not found
7 | B7 | not found
8 | B8 | not found
9 | B9 | not found
10 | B10 | not found
11 | B11 | not found
12 | B12 | not found
13 | B13 | not found
14 | B14 | not found
15 | B15 | not found
16 | B16 | not found
17 | B17 | not found
18 | B18 | not found
19 | B19 | not found

Row | Binder | binding in a display sort
20 | B20 | not found
21 | B21 | not found
22 | B22 | not found
23 | B23 | not found
24 | B24 | not found
25 | B25 | not found
26 | B26 | not found
27 | B27 | not found
28 | B28 | not found
29 | B29 | not found
30 | B30 | not found
31 | B31 | not found
32 | B32 | not found
33 | B33 | not found
34 | B34 | not found
35 | B35 | not found
36 | B36 | not found
37 | B37 | not found
38 | B38 | not found
